Reference: article PMC5540273 (PLoS ONE, 2017)

What follows are compounds tested on PIK3C2B. Conditions: concentration: 1 μM, replicates: in singlicate; n = 1.
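Further: KINOMEscan kinase panel screen.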

| SMILES | %Inh [%] |
| --- | --- |
| c1ccc(-c2n[nH]cc2-c2ccnc3ccccc23)nc1 [GW271431] | 0 |
| CN1c2ccc(CNc3ccc(F)cc3)cc2-c2c(cnn2C)S1(=O)=O | 19 |
| CC(C)(C)n1cnc2c(N)ncnc21 [SKF-97359] | 0 |
| Cc1nnc(-c2ccc3occ(-c4ccc(C(C)O)cc4)c3c2)o1 (centres unmarked) | 18 |
| Cc1nnc(-c2ccc3ncc(-c4ccc(S(C)=O)cc4)n3c2)o1 (centres unmarked) | 13 |
| Nc1nccc(-c2c(-c3ccc(F)cc3)ncn2C2CCN(CC(F)(F)F)CC2)n1 [SB-236560] | 5 |
| O=c1cc(N2CCOCC2)nc2n(Cc3cccc(Cl)c3Cl)c(C3CC3)nn12 [GSK2358994] | 70 |
| O=C(NCCCN1CCOCC1)c1cccc(Nc2nccc(Nc3ccc(Oc4ccccc4)cc3)n2)c1 [GW663929] | 6 |
| CSc1ccc(-c2cc3ncnc(SCC(=O)O)c3s2)cc1 | 0 |
| CN(C(=O)c1ccc(-c2cc(-c3c[nH]nc3-c3ccccn3)ccn2)cc1)C1CCOCC1 [GW810083] | 0 |
| CCc1ccnc(/C=C/c2n[nH]c3cc(Sc4ccccc4C(=O)NC)ccc23)c1 | 0 |

Each compound was assayed on PIK3C2G. Conditions: concentration: 1 μM, replicates: in singlicate; n = 1.

| SMILES | %Inh [%] |
| --- | --- |
| Cc1cccc(-c2nc(Nc3ccc4ncsc4c3)c3ccccc3n2)n1 [GW867588] | 10 |
| CCc1nc(-c2cccc(C)c2)c(-c2ccnc(NCc3ccccc3)c2)s1 | 18 |
| COc1cc2ncn(-c3cc(OCc4sccc4Cl)c(C(N)=O)s3)c2cc1OC [GSK448459] | 0 |
| Cc1c2ccc(N(C)c3ccnc(Nc4cccc(S(N)(=O)=O)c4)n3)cc2nn1Cc1ccccc1.Cl.Cl [GW787226] | 0 |
| Nc1nc(-c2ccc3c(N)n[nH]c3c2)cc(N2CCCC2)n1 [GSK2227430] | 0 |
| COCCNC(=O)c1ccc(-c2cc(C(=O)NC3CC3)cc(F)c2C)cc1 [GW868318] | 38 |
| COc1ccc(Nc2nccc(N3CCC(NC(=O)Nc4cc(C)ccc4C)C3)n2)cc1 (centres unmarked) [GSK1379741] | 0 |
| COc1ccc(CNC(=O)NC2CCN(c3ccnc(Nc4ccc(OC)cc4)n3)C2)cc1 (centres unmarked) [GSK1379727] | 0 |
| COc1ccc(Nc2ncc(C#N)c(Nc3ccccc3C(N)=O)n2)cc1N1CCN(C)CC1.Cl [GSK1558669] | 0 |
| O=c1cc(N2CCOCC2)nc2n(Cc3cccc(C(F)(F)F)c3)ccn12 [GSK2297543] | 0 |
| NS(=O)(=O)c1cccc(-c2ccc3nccc(-c4cccc(S(N)(=O)=O)c4)c3c2)c1 [GW867253] | 52 |
| c1ccc(-c2cc(-c3c[nH]nc3-c3ccccn3)ccn2)cc1 [GW576604] | 0 |
| Cc1nnc(-c2ccc(C)c(-c3ccc(C(=O)Nc4ccc(NS(C)(=O)=O)cc4)cc3)c2)o1 [GW702865] | 0 |
| N#Cc1ccc(-c2cc(-c3c[nH]nc3-c3ccccn3)ccn2)cc1 [GW693028] | 0 |
| NS(=O)(=O)CCc1cccc(Nc2nccc(-c3c(-c4cccc(NC(=O)c5c(F)cccc5F)c4)nn4ccccc34)n2)c1 [GSK336735] | 0 |
| Cc1ccc(C(=O)NCC(N)=O)cc1-n1c(C)cc(OCc2ccc(F)cc2F)c(Br)c1=O | 51 |
| O=C1Cc2cc(Nc3nc(NCc4cccc(S(=O)(=O)C(F)(F)F)c4)ncc3C(F)(F)F)ccc2N1 | 0 |
| Cl.Cl.Cl.Fc1ccc(-c2ncn(C3CCNCC3)c2-c2ccnc(Nc3ccccc3)n2)cc1 [SB-238039] | 0 |

| SMILES | %Inh [%] |
| --- | --- |
| O=c1cc(N2CCOCC2)nc2n(Cc3cccc4ccccc34)ccn12 [GSK2333389] | 0 |
| Fc1ccc(-c2ncn(CCCN3CCOCC3)c2-c2cccnc2)cc1 [SB-211743] | 0 |
| Cc1cccc(Cn2ccn3c(=O)cc(N4CCOCC4)nc23)c1 [GSK2297542] | 0 |
| COc1ccc(Nc2nccc(N3CCC(NC(=O)Nc4cccc(C(C)=O)c4)C3)n2)cc1 (centres unmarked) [GSK1379731] | 0 |
| Cc1ccc(NC(=O)c2ccnc(N3CCN(C)CC3)c2)cc1-c1ccc(C(=O)NCC2CC2)cc1 [GW775604] | 0 |
| O=C(c1ccc(-c2cc(-c3c[nH]nc3-c3ccccn3)ccn2)cc1)N1CCOCC1 [GW812171] | 0 |
| COC(=O)Nc1nc2cc(Oc3ccc(NC(=O)Nc4cc(F)ccc4F)cc3)ccc2[nH]1.Cl [GW701424] | 0 |
| c1ccc(-c2n[nH]cc2-c2ccnc3ccccc23)nc1 [GW271431] | 0 |
| CN1c2ccc(CNc3ccc(F)cc3)cc2-c2c(cnn2C)S1(=O)=O | 41 |
| CC(C)(C)n1cnc2c(N)ncnc21 [SKF-97359] | 0 |
| Cc1nnc(-c2ccc3occ(-c4ccc(C(C)O)cc4)c3c2)o1 (centres unmarked) | 23 |
| Cc1nnc(-c2ccc3ncc(-c4ccc(S(C)=O)cc4)n3c2)o1 (centres unmarked) | 28 |
| Nc1nccc(-c2c(-c3ccc(F)cc3)ncn2C2CCN(CC(F)(F)F)CC2)n1 [SB-236560] | 53 |
| O=c1cc(N2CCOCC2)nc2n(Cc3cccc(Cl)c3Cl)c(C3CC3)nn12 [GSK2358994] | 64 |
| O=C(NCCCN1CCOCC1)c1cccc(Nc2nccc(Nc3ccc(Oc4ccccc4)cc3)n2)c1 [GW663929] | 0 |
| CSc1ccc(-c2cc3ncnc(SCC(=O)O)c3s2)cc1 | 0 |
| CN(C(=O)c1ccc(-c2cc(-c3c[nH]nc3-c3ccccn3)ccn2)cc1)C1CCOCC1 [GW810083] | 10 |
| CCc1ccnc(/C=C/c2n[nH]c3cc(Sc4ccccc4C(=O)NC)ccc23)c1 | 0 |
